From PubChem
The list is not random: actives were taken first. Their share in the collection is about 2.8%.
a7 integrin act = qHTS for Activators of Integrin-Mediated Alleviation for Muscular Dystrophy. alpha7betagal myoblasts, beta-gal FDG fluorescence, 48 h. Potency, µM (series often up to 38.3 µM), without a hit: at the top dose activation, most hits filed as activators. actives 0.064% (n = 350,000). AID 624291, 2012;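 also: potency is read from the fitted curve at half-maximal effect; 100% = response of the positive control SU9516; nearly all actives have a fitted effect of over 60% in size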
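Alpha7betagal+/- myoblasts (passage 13) were plated 16-24 hr, then exposed to compounds (1:260 dilution of DMSO stock) for 48 hours at 37C. After MPER lysis, β-galactosidase reporter activity was read as FDG fluorescence (ex 480/em 540) after 30 minutes.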
PTHR1 agonist = qHTS for PTHR1 Agonists: Primary Screen; Parathyroid hormone/parathyroid hormone-related peptide receptor (Homo sapiens), Q03431; AID 743266, 2014; Potency, µM (highest dose often 115 µM), without a hit: at the top dose activation, most hits filed as activators; actives 0.075% (n = 410,000); HEK293 GP2 PTHR1 cells, GloSensor cAMP luminescence, 1 h; also: potency is read from the fitted curve at half-maximal effect; nearly all actives have a fitted effect of over 55% in size
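HEK-293-derived GP2 cells expressing PTHR1 and a GloSensor cAMP reporter, 3,000/well, plated overnight, given luciferin plus IBMX (each 0.5 mM as added) for 1 h at 37 °C, then compound for 1 h at 37 °C. Luminescence was read after 15 min at room temperature.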
DRD3 agonist = qHTS of D3 Dopamine Receptor Agonist: qHTS; D(3) dopamine receptor (Homo sapiens), P35462; D3R DiscoveRx beta-arrestin cells, luminescence, 90 min; max activation, %; actives 0.58% (n = 410,000); in the data active = max activation above about 30%; also: 0% is about no effect
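Cells at 1500/well, incubated overnight, then treated with pinned compounds (dopamine as control) for 90 min at 37 degrees C. DiscoveRx reagent added for 30 - 60 minutes at room temperature; luminescence read.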
D3 antag = qHTS of D3 Dopamine Receptor Antagonist: qHTS; D(3) dopamine receptor (Homo sapiens), P35462; D3R cells, DiscoveRx beta-arrestin luminescence, antagonist mode; active compounds read low; max response, negative = inhibition, %; actives 2.5% (n = 360,000); AID 652054, 2013; in the data active = max response below about -50%; inconclusive = no clear call, values can overlap the other calls; also: % is scaled to controls: 0 for no effect and ±100 for the full control effect
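Cells plated overnight at 1500 cells/well, then exposed to library compounds with dopamine controls for 90 minutes at 37 degrees C. DiscoveRx reagent added for 30–60 minutes at room temperature; luminescence read, quantitative HTS format.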
MBNL1-CUG inh = qHTS Assay for Inhibitors of MBNL1-poly(CUG) RNA binding | Muscleblind-like protein 1 (Homo sapiens), Q9NR56 | TR-FRET MBNL1-His/biotin-(CUG)12 binding, 665/545 ratio | Potency, µM (doses to about 57.5 µM), for inactives: at the highest dose activity change, negative = inhibition, hits mostly inhibitors | actives 0.036% (n = 280,000) | AID 2675, 2010; active = well fitted inhibition curve with a large enough effect in the signal ratio, with a control signal flat, not every such curve was filed as active; inconclusive = small, poorly fitted or top-dose-only effect, or effect the other way, or a change in a side signal; inactive = no such curve, though single readings can be large or run the other way; the % refers to the signal ratio; also: potency is read from the fitted curve at half-maximal effect; % is scaled to controls: 0 for no effect and ±100 for the full control effect
Target sequence (Q9NR56 whole entry, looked up): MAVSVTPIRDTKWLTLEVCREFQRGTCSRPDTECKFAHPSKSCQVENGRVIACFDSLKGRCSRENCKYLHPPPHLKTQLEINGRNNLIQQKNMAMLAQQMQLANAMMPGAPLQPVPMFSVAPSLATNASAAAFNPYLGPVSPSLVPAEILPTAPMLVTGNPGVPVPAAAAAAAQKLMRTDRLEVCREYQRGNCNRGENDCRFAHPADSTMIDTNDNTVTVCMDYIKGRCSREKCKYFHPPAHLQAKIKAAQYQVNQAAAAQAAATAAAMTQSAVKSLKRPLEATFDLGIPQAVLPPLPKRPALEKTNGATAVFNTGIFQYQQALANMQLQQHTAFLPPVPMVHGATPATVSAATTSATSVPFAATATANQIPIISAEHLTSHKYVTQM
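TR-FRET readout: Ex 340 nm, 665/545 nm emission ratio, normalized to buffer-only (basal) and MBNL1-(CUG)12 controls. Complex of MBNL1-His with Biotin-(CUG)12, compounds 92 nM–58 uM, incubated 60 min at room temperature.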
CBFb-RUNX1 inh = qHTS Assay for Compounds Blocking the Interaction Between CBF-beta and RUNX1 for the Treatment of Acute Myeloid Leukemia; Runt-related transcription factor 1 (Homo sapiens) + Core-binding factor subunit beta …; AlphaScreen CBFb-His/RUNX1-biotin binding, biochemical; Potency, µM (highest dose often 59.8 µM), inactives show top-dose activity, negative = inhibition, most hits filed as inhibitors; 230,000 tested, under 10 active; AID 1477, 2009; also: % of control where 0% means no effect
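AlphaScreen binding: CBFb-His and RUNX1-biotin (30 nM each) preincubated 20 min, compound added for 15 min, then nickel and streptavidin beads for 90 min, all at room temperature. Disruption of the interaction by any mechanism counts as activity.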
The depositor's hits bear a star; i = inactive; ? = inconclusive; . = no result given; ! = not confirmed by another sample; [ ] = another dose, or the depositor's remark. Unless noted, calls follow the shape of the dose curve; as a rule, active = well fitted curve in the direction sought with a large enough effect; inconclusive = small, poorly fitted or top-dose-only effect, or another doubt; inactive = no such curve, though single readings can be large; an effect the other way counts as inactive or inconclusive.

SMILES	a7 integrin act	PTHR1 agonist	DRD3 agonist	D3 antag	MBNL1-CUG inh	CBFb-RUNX1 inh
CN1Cc2c(N)cccc2[C@H](c2ccccc2)C1	.	.	.	.	.	3%[21.7 µM]
Cc1cccc(N2C(=O)CS/C2=N\NC(=O)c2ccc(Br)cc2)c1C	27%	i	-3	-79*	?	10%
NC(=O)NNC1=Nc2cccc3cccc1c23	?	i	-9	3	15%	-10%
CC1(C)CC(NS(=O)(=O)c2ccc(F)cc2)CC(C)(C)N1	20%	-13%	-16	-58*	0%	.
CN(C)c1cc[n+](CC(=O)Nc2cc(C(F)(F)F)ccc2Cl)cc1	10%	?	-28	-59*	-6%	8%
Cn1cc(CN2CCCC(C(=O)Nc3cccc(-c4cc5ccccc5[nH]4)c3)C2)cn1 (stereo not drawn)	-55%	i	-7	-68*	7%	.
O=C(CN1CCN(Cc2ccccc2)CC1)c1ccccc1	13%	-8%[57.5 µM]	-11	9	1%	-3%
CCOC(=O)C1=C(C)NC2=C(C(=O)CC(c3cccs3)C2)C1c1cccs1 (stereo not drawn)	-47%	i	-7	-82*	1%	5%
COc1ccc2c(Sc3ccc(Cl)cc3)c(C(=O)N3CCCCC3)[nH]c2c1	.	i	-11	.	.	.
COC(=O)[C@@]1(Cc2ccccc2)[C@@H]2C(=CC(=O)[C@H]2CC(=O)C(=O)N(C)C)CN1C(=O)c1ccccc1	-8%	-30%	-20	-51*	3%	4%[2.36 µM]
O=S(=O)(c1cccs1)N1CN(CC2CCCO2)c2nc3ccccc3nc21 (stereo not drawn)	-18%	26%[57.5 µM]	-1	13	?	-1%
Cn1c(N)c(C(=O)COC(=O)c2ccccc2C(=O)c2ccc(Cl)c([N+](=O)[O-])c2)c(=O)n(C)c1=O	-57%	i	-11	-97*	.	.
CC1CC(C)CN(CCCCOc2ccc([N+](=O)[O-])cc2)C1 (stereo not drawn)	-16%	i	-12	-82*	?	-7%
Cn1c(=O)c2[nH]c(Cc3cccc4ccccc34)nc2n(C)c1=O	-25%	-23%	36*	30	.	.
COc1ccc(CC(=O)N/N=C(\C)c2cccnc2)cc1	-8%	i	0	-4	-4%	.
Cc1ccc(Sc2ccc(CN3CCCCC3)cc2[N+](=O)[O-])cc1	6%	-11%	-1	-106*	?	-19%
C/C(CC(=O)Nc1cccnc1)=N\NC(=O)c1ccc([N+](=O)[O-])c(Cl)c1	24%	0%	4	0	?	11%
CN1Cc2c(N)cccc2C(c2ccccc2)C1 (stereo not drawn)	.	-5%	-21	-63*!	10%	3%
COc1ccc(C)cc1NC(=O)NC1CCN(Cc2ccccc2)CC1	-29%	i	-25	-83*	3%	-4%
CC(=O)c1c(C)[nH]c(C(=O)OCC(=O)c2ccc(C)s2)c1C	-2%	-48%	44*	-3	.	.
O=C(NCCCCc1ccccc1)C1CC(c2ccc(C(F)(F)F)cc2)=NO1 (stereo not drawn)	-11%	-16%	58*	53	7%	?
O=C(COCc1cc(-c2cccs2)on1)NCc1cccc(Cl)c1	.	16%	-19	.	.	.
C/C(=C\C(=O)c1ccccc1)Nc1ccc(Br)c(Cl)c1	11µM*	i	1	-14	-5%	28%
CCN(C(=O)Cn1c(=O)n(-c2ccccc2)c(=O)c2ccc(C(=O)NCc3ccc4c(c3)OCO4)cc21)c1cccc(C)c1	.	-13%	3	.	.	.
